Results as given in PubChem BioAssay (NCI).
Compounds without any hit were thinned out: in the full panel of roughly 79,000, 15% have a hit. Activity calls are given as the source filed them. Rule as the data show it: active = growth inhibition above about 70%; inactive = the rest.

How the values were obtained:
[1] = NCI Yeast Anticancer Drug Screen. Data for the rad52 strain (AID 147);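 also: 0% = growth of vehicle-treated control cultures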; details: S. cerevisiae rad52 mutant growth inhibition, active compounds read high
Outline: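 Compounds are applied to a genetically defined yeast strain lacking normal DNA damage repair, and inhibition of growth is expressed relative to cultures given vehicle only.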

[2] = NCI Yeast Anticancer Drug Screen. Data for the rad50EPP+ strain (AID 151);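 also: 0% = growth of vehicle-treated control cultures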; details: S. cerevisiae rad50 mutant strain, active compounds read high
Outline: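 Compounds were applied to the rad50EPP+ yeast strain, which bears a defined DNA repair alteration, and growth inhibition was determined relative to vehicle-treated cultures.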

[3] = NCI Yeast Anticancer Drug Screen. Data for the mgt1 strain (AID 153); details: S. cerevisiae mgt1 mutant growth inhibition, active compounds read high
Outline: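 Strain: mgt1 yeast, one of a set carrying defined DNA damage repair or cell cycle control alterations. Compound-treated growth compared with vehicle.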

[4] = NCI Yeast Anticancer Drug Screen. Data for the rad50 strain (AID 155);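 also: 0% = growth of vehicle-only cultures of the same strain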; details: S. cerevisiae rad50 strain growth inhibition, active compounds read high
Outline: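 Compounds were tested on a yeast strain with an engineered DNA damage repair alteration; the reported value is growth inhibition normalised to vehicle treatment.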

[5] = NCI Yeast Anticancer Drug Screen. Data for the mec2-1 strain (AID 157); details: S. cerevisiae mec2-1 strain, active compounds read high
Outline: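 Strain: mec2-1 (DNA repair/cell cycle alteration). Compound exposure, then growth measured; inhibition expressed relative to vehicle.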

[6] = NCI Yeast Anticancer Drug Screen. Data for the rad14 strain (AID 159);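 also: 0% = growth of vehicle-treated control cultures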; details: S. cerevisiae rad14 strain growth inhibition, active compounds read high
Outline: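 Compound-treated yeast with a defined DNA-repair lesion; growth inhibition normalised to vehicle-treated cultures.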

[7] = NCI Yeast Anticancer Drug Screen. Data for the sgs1 mgt1 strain (AID 161);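 also: 0% = growth of cultures given vehicle only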; details: S. cerevisiae sgs1 mgt1 strain, active compounds read high
Outline: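 Read-out: growth inhibition vs vehicle controls. Cells: mutant yeast strain deficient in DNA damage repair.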

[8] = NCI Yeast Anticancer Drug Screen. Data for the CLN2oe strain (AID 163);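 also: 0% = growth of vehicle-only control cultures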; details: S. cerevisiae CLN2oe strain, active compounds read high
Outline: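 Growth of a genetically modified yeast strain is measured after compound exposure and compared with cultures given vehicle alone.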

[9] = NCI Yeast Anticancer Drug Screen. Data for the cln2 rad14 strain (AID 165);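 also: 0% = growth equal to vehicle treated cultures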; details: S. cerevisiae cln2 rad14 strain, active compounds read high
Outline: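 Compounds are applied to the cln2 rad14 yeast strain, and growth is then compared with that of vehicle-treated cultures to give inhibition.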

[10] = NCI Yeast Anticancer Drug Screen. Data for the bub3 strain (AID 167); details: S. cerevisiae bub3 mutant strain, active compounds read high
Outline: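 Growth of a checkpoint-deficient yeast mutant is measured after compound exposure. Values represent inhibition relative to vehicle.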

[11] = NCI Yeast Anticancer Drug Screen. Data for the wt2 strain (AID 169);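 also: 0% = growth of vehicle-treated yeast cultures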; details: S. cerevisiae wt2 strain growth inhibition, active compounds read high
Outline: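 This strain belongs to a panel of yeast strains with defined genetic alterations in DNA damage repair or cell cycle control. Compounds are applied, and growth inhibition is measured against vehicle-treated cultures.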

[12] = NCI Yeast Anticancer Drug Screen. Data for the mlh1 strain (AID 171);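 also: 0% = growth of vehicle-treated control cultures of the same strain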; details: S. cerevisiae mlh1 strain growth inhibition, active compounds read high
Outline: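 Growth of the mutant yeast strain after compound exposure, expressed as inhibition relative to vehicle-only controls.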

[13] = NCI Yeast Anticancer Drug Screen. Data for the sgs1 strain (AID 173);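 also: 0% = growth of vehicle-only control cultures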; details: S. cerevisiae sgs1 mutant, active compounds read high
Outline: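 Growth of a yeast strain bearing a defined genetic alteration is measured after compound treatment. Inhibition is expressed relative to vehicle-only controls.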

[14] = NCI Yeast Anticancer Drug Screen. Data for the mlh1 rad18 strain (AID 175); details: S. cerevisiae mlh1 rad18 strain growth inhibition, active compounds read high
Outline: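 Read-out is yeast growth inhibition, calculated against vehicle-only controls. The compound was applied to a strain engineered with DNA damage repair alterations.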

[15] = NCI Yeast Anticancer Drug Screen. Data for the rad18 strain (AID 177); details: S. cerevisiae rad18 mutant growth inhibition, active compounds read high
Outline: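 Growth of the mutant yeast strain after compound exposure, normalised to vehicle-only cultures.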

[16] = NCI Yeast Anticancer Drug Screen. Data for the wt1 strain (AID 149);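 also: 0% = growth of vehicle-treated wt1 cultures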; details: S. cerevisiae wt1 strain (SPY 50644) growth inhibition, active compounds read high
Outline: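 Readout: yeast growth inhibition, normalised to vehicle controls, in the wt1 strain exposed to test compounds.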

[17] = at 5.0 µM (retest, dose inferred, filed as 0.5)
[18] = at 50.0 µM (retest, dose inferred, filed as 5.0)

Measured: growth inhibition

Cc1cccc(C(C)(C)C)c1NC(=O)C(C#N)C1=C(Cl)C(=O)c2ccccc2C1=O (stereo unspecified)
inactive: [1]; at 1.2 µM 6% | [1]; at 3.7 µM 36% | [1]; at 11.0 µM 52% | [2]; at 1.2 µM 14% | [2]; at 3.7 µM 67% | [3]; at 1.2 µM 19% | [3]; at 3.7 µM 32% | [3]; at 11.0 µM 49% | [4]; at 1.2 µM 4% | [4]; at 3.7 µM 24% | [4]; [17] -1% | [5]; at 1.2 µM 14% | [5]; at 3.7 µM 46% | [5]; [17] -4% | [6]; at 1.2 µM 4% | [6]; at 3.7 µM 16% | [7]; [17] 46% | [8]; at 1.2 µM 4% | [8]; at 3.7 µM 30% | [8]; at 11.0 µM 58% | [9]; [17] 19% | [10]; at 1.2 µM 14% | [10]; at 3.7 µM 11% | [10]; [17] 39% | [11]; at 1.2 µM -21% | [11]; at 3.7 µM 6% | [12]; at 1.2 µM 17% | [12]; at 3.7 µM 22% | [12]; at 11.0 µM 56% | [13]; at 1.2 µM -2% | [13]; at 3.7 µM 9% | [13]; at 11.0 µM 45% | [14]; [17] 11% | [15]; at 1.2 µM -6% | [15]; at 3.7 µM 34% | [15]; at 11.0 µM 59%
active: [1]; at 33.0 µM 97% | [1]; at 100.0 µM 98% | [2]; at 11.0 µM 99% | [2]; at 33.0 µM 99% | [2]; at 100.0 µM 98% | [3]; at 33.0 µM 98% | [3]; at 100.0 µM 97% | [4]; at 11.0 µM 70% | [4]; at 33.0 µM 98% | [4]; [18] 97% | [4]; at 50.0 µM 91% | [4]; at 100.0 µM 96% | [5]; at 11.0 µM 95% | [5]; at 33.0 µM 95% | [5]; [18] 98% | [5]; at 50.0 µM 90.5% | [5]; at 100.0 µM 97% | [6]; at 11.0 µM 76% | [6]; at 33.0 µM 98% | [6]; at 100.0 µM 97% | [7]; [18] 98% | [7]; at 50.0 µM 89.5% | [8]; at 33.0 µM 98% | [8]; at 100.0 µM 98% | [9]; [18] 97% | [9]; at 50.0 µM 88.7% | [10]; at 11.0 µM 76% | [10]; at 33.0 µM 98% | [10]; [18] 98% | [10]; at 50.0 µM 92.3% | [10]; at 100.0 µM 96% | [11]; at 11.0 µM 74% | [11]; at 33.0 µM 97% | [11]; at 100.0 µM 94% | [12]; at 33.0 µM 99% | [12]; at 100.0 µM 98% | [13]; at 33.0 µM 98% | [13]; at 100.0 µM 97% | [14]; [18] 97% | [14]; at 50.0 µM 89.5% | [15]; at 33.0 µM 98% | [15]; at 100.0 µM 97%

CCCC/C([O-])=C1/C(=O)N(c2ccccc2)N=C1C.CCCC/C([O-])=C1/C(=O)N(c2ccccc2)N=C1C.[Cu+2]
inactive: [16]; at 1.2 µM 0% | [16]; at 3.7 µM -1% | [16]; at 11.0 µM -2% | [16]; at 33.0 µM -2% | [16]; at 100.0 µM -3% | [2]; at 1.2 µM -1% | [2]; at 3.7 µM 0% | [2]; at 11.0 µM -1% | [2]; at 33.0 µM -2% | [2]; at 100.0 µM 0% | [4]; at 1.2 µM 1% | [4]; at 3.7 µM 2% | [4]; [17] 28% | [4]; at 11.0 µM 2% | [4]; at 33.0 µM 1% | [4]; [18] 48% | [4]; at 50.0 µM -7.7% | [4]; at 100.0 µM 0% | [5]; at 1.2 µM -3% | [5]; at 3.7 µM -3% | [5]; [17] 10% | [5]; at 11.0 µM -6% | [5]; at 33.0 µM 1% | [5]; [18] 29% | [5]; at 50.0 µM -6.8% | [5]; at 100.0 µM -6% | [6]; at 1.2 µM 0% | [6]; at 3.7 µM 0% | [6]; at 11.0 µM -1% | [6]; at 33.0 µM -2% | [6]; at 100.0 µM -2% | [7]; [17] -2% | [7]; [18] 42% | [7]; at 50.0 µM -13.3% | [8]; at 1.2 µM -4% | [8]; at 3.7 µM -2% | [8]; at 11.0 µM 7% | [8]; at 33.0 µM 0% | [8]; at 100.0 µM 3% | [9]; [17] 27% | [9]; [18] 44% | [9]; at 50.0 µM 32.3% | [10]; at 1.2 µM -1% | [10]; at 3.7 µM -1% | [10]; [17] 26% | [10]; at 11.0 µM -4% | [10]; at 33.0 µM -2% | [10]; [18] 48% | [10]; at 50.0 µM -1% | [10]; at 100.0 µM -5% | [11]; at 1.2 µM 0% | [11]; at 3.7 µM 0% | [11]; at 11.0 µM -1% | [11]; at 33.0 µM -2% | [11]; at 100.0 µM -3% | [12]; at 1.2 µM 0% | [12]; at 3.7 µM -3% | [12]; at 11.0 µM -2% | [12]; at 33.0 µM -3% | [12]; at 100.0 µM -2% | [13]; at 1.2 µM 0% | [13]; at 3.7 µM -1% | [13]; at 11.0 µM -2% | [13]; at 33.0 µM -1% | [13]; at 100.0 µM -1% | [14]; [17] 6% | [14]; [18] 8% | [14]; at 50.0 µM -20.8% | [15]; at 1.2 µM -3% | [15]; at 3.7 µM -4% | [15]; at 11.0 µM -1% | [15]; at 33.0 µM -5% | [15]; at 100.0 µM -3%
